Experimental data from PubChem BioAssay (NCI).
The panel holds about 83,000 compounds, 20% with a hit somewhere; the sample as a whole holds those more often.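 Cell lines were cultured in 96-well plates, exposed to a single compound concentration, and assessed for percent growth 48 hours later.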 Active and inactive are the calls of the source.

Test system: NCI-H460 lung
Assay: NCI-60 one-dose screen, 48 h (100 = growth as untreated, 0 = no growth, -100 = all killed)
Conditions: 10 µM unless noted
Protocol: Growth inhibition of the NCI-H460 human Non-Small Cell Lung tumor cell line is measured as a screen for anti-cancer activity. Cells are grown in 96 well plates and exposed to the test compound for 48 hours. Compounds are tested at a single concentration, which is 10^-5 M for most compounds. The reported endpoint is percent growth (GI% or GIPRCNT), where numbers from 0 - 100% represent growth inhibition, and numbers from -100% - 0 represent cell death. For example, a value of 40 represents 60% growth inhibition. A value of 0 means no net growth occurred over the course of the experiment. A value of -40 indicates 40% of cells at the beginning of the experiment died by the end of the experiment. A value of -100 means all cells are dead at the end of the experiment.
NCI-60 Human Tumor Cell Lines Screen was performed using the standard one-dose NCI protocol, which is described in more detail at https://dtp.cancer.gov/discovery_development/nci-60/default.htm.
Compounds with GIPRCNT values below 10 were considered active. Activity score was based on GIPRCNT using the following formula: […]
Score is 0 for GIPRCNT values of 100 or above, 50 for GIPRCNT values of 0, and 100 for GIPRCNT values of -100.

Structure (SMILES) | growth
O=C(/C=C/c1sc(Cl)nc1Cl)c1ccc(Br)cc1 | 103% (inactive)
O=C(Nc1ccc(Cl)cc1F)c1ccccc1O | 27.5% (inactive)
O=c1c2cccc(F)c2sc2c(NCCCNCCO)nc3ccccc3c12 | -40.4% (active)
Cc1c(C(=O)NCCN2CCOCC2)cn2ncnc(Oc3ccc(NC(=O)Nc4ccc(Cl)c(C(F)(F)F)c4)cc3)c12 | 3.24% (active)
CCN1C(=O)N(CC)C2Nn3c(s/c(=C\c4ccc([N+](=O)[O-])cc4)c3=O)=NC21 (stereo not given) | 98.3% (inactive)
C[C@]12CC[C@@H]3c4cc(OC(F)F)c(OS(N)(=O)=O)cc4CC[C@H]3[C@@H]1CC[C@@H]2O | 12.1% (inactive)
O=C(COc1ccc(/C=C2\Cc3ccc(Cl)cc3C2=O)cc1)Nc1nc2ccccc2s1 | 103% (inactive)
C#C[C@]1(O)CC[C@H]2[C@@H]3CC=C4c5sc(Nc6cc(F)ccc6F)nc5CC[C@]4(C)[C@H]3CC[C@@]21C | -54.4% (active)
Cn1cc(-c2ccc3cc(-c4ccc(CC(=O)Nc5cc(C(C)(C)C)nn5C)cc4)cnc3c2)cn1 | 9.41% (active)
CCOC(=O)C1=C(N)Oc2c(sc3c(C)cccc23)C1c1ccc(OC)cc1 (stereo not given) | 21.9% (inactive)
O=c1c2cc(F)ccc2sc2c(N3CCNCC3)nc3ccc(F)cc3c12 | -88.4% (active)
O=C(N=c1oc2ccccc2cc1-c1cc2ccccc2[nH]1)Nc1ccc(Cl)cc1 | 99.6% (inactive)
Cc1cc2nc3cc(C)c(N)cc3[n+](-c3ccccc3)c2cc1N | 65.6% (inactive)
CC1=NN(c2ccc(S(=O)(=O)O)cc2)C(=O)C1N=Nc1ccc(-c2ccc(N=Nc3ccc(OS(=O)(=O)c4ccc(C)cc4)cc3)c(S(=O)(=O)O)c2)cc1 (stereo not given) | 96% (inactive)
COc1cc2cc(Oc3ccc(NC(=O)Nc4ccc(Cl)c(Cl)c4)cc3)c(C)nc2cc1OCCN1CCOCC1 | 91.8% (inactive)
Nc1ccc(Sc2ccc([N+](=O)[O-])c3nonc23)cc1 | 96.7% (inactive)
CCOC(=O)Nc1ccc(C(=O)/C=C/c2ccccc2)cc1 | 91.3% (inactive)
Cc1ccc2sc3c(NCCN)nc4ccccc4c3c(=O)c2c1 | -17.1% (active)
C/C(=N/NC(N)=S)c1sc(Nc2cccc(Cl)c2)nc1C | 92.9% (inactive)
CCc1nnc(NC(=O)c2nnn(-c3ccccc3)c2-c2ccco2)s1 | 83.7% (inactive)

Structure (SMILES) | growth
COc1ccc(-c2nc(NN)c3c(C)nn(-c4ccc(F)cc4)c3n2)cc1 | 18.8% (inactive)
Cc1nc(NC(=O)COc2ccc(/C=C3\Cc4ccc(Cl)cc4C3=O)cc2)sc1C | 101% (inactive)
CCc1cccc2c3c(sc12)C(c1ccc(Cl)cc1)C(C#N)=C(N)O3 (stereo not given) | 10.2% (inactive)
Cc1cccc2c1S/C(=C/c1ccc([N+](=O)[O-])cc1)C2=O | 106% (inactive)
C=CCNc1ccc2c3c(cccc13)C(=O)N(N1C(=O)c3cccc4cccc(c34)C1=O)C2=O | 102% (inactive)
CNC(C)[C@H]1CCC2C3CCC4C[C@@H](N(C)C(=O)c5ccccc5)CC[C@]4(C)C3CC[C@@]21C (stereo not given in full) | -7.41% (active)
C=C(C)C1CCC2(C)OC2C1 (stereo not given) | 103% (inactive)
Fc1cc(-c2nnc3n2NC(=Nc2ccc(Cl)cc2)CS3)c(Cl)cc1Cl | 96.5% (inactive)
NS(=O)(=O)c1ccc(-n2nc(-c3ccc(Cl)cc3)c3ccccc3c2=O)cc1 | 96.3% (inactive)
c1ccc(Cc2nn3cc(-c4ccccc4)nc3s2)cc1 | 102% (inactive)
O=c1c2cc(F)ccc2sc2c(N3CCCCC3)nc3ccccc3c12 | 109% (inactive)
Cc1cc(-c2cc(C)c(N)cc2C)c(C)cc1N | 113% (inactive)
C#Cc1cccc(NC(=O)c2ccc(NC(=O)C=C)cc2)c1 | 94.5% [8.25 µM] (inactive)
COc1ccc(-c2cnc3ccccc3n2)cc1 | 101% (inactive)
COc1ccc(-c2nn(C(=O)c3cc(OC)c(OC)c(OC)c3)c3cc(N)ccc23)cc1 | 9.14% (active)
CNCCCC12CCC(c3ccccc31)c1ccccc12 | 97.3% (inactive)
CCc1ccc2nc(NC(=O)Cc3csc(NC(=O)c4ccco4)n3)sc2c1 | 79% (inactive)
C/C=C(\C)C(=O)N[C@H]1[C@@H](OC(C)=O)C[C@]2(C)C3CC[C@@]4(C)C(CC[C@@H]4C(C)N(C)C)C3CCC2[C@H]1O (stereo not given in full) | 59% (inactive)
COc1ccc(S(=O)(=O)n2cc(C3OC(c4cc(OC)c(OC)c(OC)c4)=NN3C(C)=O)c3ccccc32)cc1OC (stereo not given) | 97.1% (inactive)
CCCCCCCCCCCCCCCCCCOc1ccccc1CCCOP(=O)(O)OCC[N+](C)(C)C | 14.1% (inactive)
